Experiment [1] can be described thus: qHTS of pediatric cancer cell lines to identify multiple opportunities for drug repurposing: Primary screen for NB-EBc1 cells (AID 1347095). Also: potency is read from the fitted curve at half-maximal effect. The procedure, abridged:
(§1)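 Viability was measured as metabolically active cells after 48 hours of treatment, read by CellTiter-Glo luminescence. Compounds were tested at multiple final concentrations, giving concentration-response curves.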
(qHTS replaces the single test concentration by a dilution series.)

The nature of experiment [2]: qHTS of pediatric cancer cell lines to identify multiple opportunities for drug repurposing: Primary screen for Saos-2 cells (AID 1347097). Also: nearly all actives have a fitted effect of over 40% in size. Also: potency is read from the fitted curve at half-maximal effect. The procedure, abridged:
as §1

The nature of experiment [3]: qHTS of pediatric cancer cell lines to identify multiple opportunities for drug repurposing: Primary screen for SK-N-SH cells (AID 1347098). Also: nearly all actives have a fitted effect of over 65% in size. Also: potency is read from the fitted curve at half-maximal effect. In a few lines: (§2)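 Cells (500-1,000/well) rested 5 h, then received compounds for 48 h; metabolically active cells were measured by CellTiter-Glo luminescence. Final concentrations spanned up to 46 µM (MIPE, 11-point) or 0.59 nM-46 µM (NPC, 8-point) in primary screens, 11-point in follow-ups.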

A short description of experiment [4]: qHTS of pediatric cancer cell lines to identify multiple opportunities for drug repurposing: Primary screen for NB1643 cells (AID 1347099). Also: nearly all actives have a fitted effect of over 50% in size. Also: potency is read from the fitted curve at half-maximal effect. The procedure, abridged:
as §1

The nature of experiment [5]: qHTS of pediatric cancer cell lines to identify multiple opportunities for drug repurposing: Primary screen for LAN-5 cells (AID 1347100). Also: potency is read from the fitted curve at half-maximal effect. In a few lines:
(§3)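 Viability after 48 h compound treatment at 37C, 500-1,000 cells/well, read as ATP luminescence with CellTiter-Glo. Primary screens used 11-point (MIPE, 0.78 nM-46 µM) or 8-point (NPC, 0.59 nM-46 µM) final concentrations; follow-up screens used 11-point dilutions.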

Experiment [6] can be described thus: qHTS of pediatric cancer cell lines to identify multiple opportunities for drug repurposing: Primary screen for BT-12 cells (AID 1347101). Also: nearly all actives have a fitted effect of over 25% in size. Also: potency is read from the fitted curve at half-maximal effect. In a few lines:
as §2

The nature of experiment [7]: qHTS of pediatric cancer cell lines to identify multiple opportunities for drug repurposing: Primary screen for Rh18 cells (AID 1347102). Also: nearly all actives have a fitted effect of over 65% in size. In a few lines: as §3
The nature of experiment [8]: qHTS of pediatric cancer cell lines to identify multiple opportunities for drug repurposing: Primary screen for OHS-50 cells (AID 1347103). Also: nearly all actives have a fitted effect of over 40% in size. Also: potency is read from the fitted curve at half-maximal effect. The procedure, abridged: as §2
Experiment [9] in a line: qHTS of pediatric cancer cell lines to identify multiple opportunities for drug repurposing: Primary screen for RD cells (AID 1347104). Also: nearly all actives have a fitted effect of over 55% in size. Also: potency is read from the fitted curve at half-maximal effect. The procedure, abridged:
as §1

Experiment [10] in a line: qHTS of pediatric cancer cell lines to identify multiple opportunities for drug repurposing: Primary screen for MG 63 (6-TG R) cells (AID 1347105). Also: nearly all actives have a fitted effect of over 50% in size. Also: potency is read from the fitted curve at half-maximal effect. The procedure, abridged: as §1
A short description of experiment [11]: qHTS of pediatric cancer cell lines to identify multiple opportunities for drug repurposing: Primary screen for control Hh wild type fibroblast cells (AID 1347106).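 Also: series mostly up to about 46 µM; a drop in luminescence marks cytotoxicity and a rise apparent proliferation; nearly all actives have a fitted effect of over 55% in size.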 The procedure, abridged:
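Cells (500-1,000/well) in growth media were settled 5 h at 37 degrees C, then given compounds for 48 h. Viability was read as CellTiter-Glo luminescence. Primary runs used MIPE at 11 points (0.78 nM-46 µM) and NPC at 8 points (0.59 nM-46 µM); follow-ups used 11 points.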

Experiment [12] in a line: qHTS of pediatric cancer cell lines to identify multiple opportunities for drug repurposing: Primary screen for Rh41 cells (AID 1347108).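 Also: series mostly up to about 46 µM; luminescence drop marks cytotoxic hits; nearly all actives have a fitted effect of over 70% in size.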 In a few lines:
as §1

A short description of experiment [13]: qHTS of pediatric cancer cell lines to identify multiple opportunities for drug repurposing: Primary screen for U-2 OS cells (AID 1347096). Also: nearly all actives have a fitted effect of over 50% in size. The procedure, abridged:
as §3

A short description of experiment [14]: qHTS of pediatric cancer cell lines to identify multiple opportunities for drug repurposing: Primary screen for Rh30 cells (AID 1347107). Also: series mostly up to about 46 µM; nearly all actives have a fitted effect of over 75% in size. In a few lines:
as §3

The nature of experiment [15]: qHTS of pediatric cancer cell lines to identify multiple opportunities for drug repurposing: Confirmatory screen for NB1643 cells (AID 1347109). Also: nearly all actives have a fitted effect of over 45% in size. In a few lines: as §3
The nature of experiment [16]: qHTS of pediatric cancer cell lines to identify multiple opportunities for drug repurposing: Confirmatory screen for A673 cells (AID 1347110). Also: nearly all actives have a fitted effect of over 65% in size. Also: potency is read from the fitted curve at half-maximal effect. The procedure, abridged:
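A673 cells seeded at 500-1,000 cells/well, rested 5 h, then dosed; primary MIPE 11-point (0.78 nM to 46 µM), NPC (0.59 nM to 46 µM); confirmatory 11-point. CellTiter-Glo luminescence after 48 h.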

A short description of experiment [17]: qHTS of pediatric cancer cell lines to identify multiple opportunities for drug repurposing: Confirmatory screen for SK-N-MC cells (AID 1347111).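 Also: cells exposed to compound for 48 h before the readout; nearly all actives have a fitted effect of over 70% in size.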 Also: potency is read from the fitted curve at half-maximal effect. In a few lines:
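SK-N-MC cells at 500-1,000 cells/well in growth media were pre-incubated 5 h, then exposed to compounds at 11-point dilutions for 48 h at 37 degrees C, 5% CO2. Viability was read as CellTiter-Glo luminescence.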

Experiment [18] in a line: qHTS of pediatric cancer cell lines to identify multiple opportunities for drug repurposing: Confirmatory screen for DAOY cells (AID 1347114). Also: nearly all actives have a fitted effect of over 65% in size. Also: potency is read from the fitted curve at half-maximal effect. In a few lines: (§4)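 Viability measured as metabolically active cells via CellTiter-Glo luminescence following 48 hours of compound exposure, 11-point dilutions in confirmatory testing. 500-1,000 cells/well plated 5 hours before dosing; controls were DMSO and 2.3 µM bortezomib.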

The nature of experiment [19]: qHTS of pediatric cancer cell lines to identify multiple opportunities for drug repurposing: Confirmatory screen for SJ-GBM2 cells (AID 1347116). Also: nearly all actives have a fitted effect of over 60% in size. The procedure, abridged: as §4

Several values for one entry are separate records, joined by “and”; a condition that tells them apart may be missing. Equal values may be shown once. Inconclusive results are not listed. Activity calls are given as the source filed them. Calls follow the shape of the dose curve; as a rule, active = well fitted curve in the direction sought with a large enough effect; inconclusive = small, poorly fitted or top-dose-only effect, or another doubt; inactive = no such curve, though single readings can be large; an effect the other way counts as inactive or inconclusive.

As for `CN(C)CCc1c[nH]c2ccc(CS(=O)(=O)N3CCCC3)cc12`, the Potency entry in experiment [1], in experiment [2], in experiment [3], in [4], in experiment [5] and in experiment [6] was “inactive” each time. The Potency result in experiment [7], in experiment [8], in experiment [9], in experiment [10], in experiment [11] and in experiment [12] was “inactive” in each case.

As to `CCn1cc(C(=O)O)c(=O)c2cc(F)c(N3CCNCC3)cc21`, the Potency result in experiment [1], in experiment [2], in experiment [3], in experiment [4], in [5] and in experiment [6] was “inactive” in each case. In addition, the Potency entry in experiment [7], in [8], in experiment [9], in [10], in [11] and in experiment [12] was “inactive” throughout.

For `C[C@@H](NCCCc1cccc(C(F)(F)F)c1)c1cccc2ccccc12`, the Potency entry in experiment [1], in experiment [13], in [4], in experiment [5], in experiment [6] and in [7] was “inactive” throughout. Also, the Potency entry in experiment [10], in experiment [11], in [14] and in [12] was “inactive” throughout.

`Cc1noc(NS(=O)(=O)c2ccc(N)cc2)c1C`: the Potency entry in [1], in [2], in experiment [3], in experiment [4], in experiment [5] and in experiment [6] was “inactive” in each case. For the same molecule, the Potency entry in [7], in experiment [8], in experiment [9], in experiment [10], in [11] and in [14] was “inactive” each time. Further, in experiment [12], the Potency entry is “inactive”.

`O=NN(CCCl)C(=O)NC1CCCCC1`: the Potency result in experiment [1], in [2], in [3], in experiment [4], in experiment [5] and in [6] was “inactive” throughout. Also, the Potency result in experiment [7], in experiment [8], in experiment [9], in experiment [10], in experiment [11] and in experiment [14] was “inactive” throughout. The Potency result in experiment [12], in [15], in [16], in experiment [17] and in experiment [18] was “inactive” in each case.

As for `COCCCOc1cc(C[C@@H](C[C@H](N)[C@@H](O)C[C@H](C(=O)NCC(C)(C)C(N)=O)C(C)C)C(C)C)ccc1OC`, the Potency entry in experiment [1], in [2], in experiment [3], in [4], in experiment [5] and in experiment [6] was “inactive” each time. The Potency entry in [7], in [8], in experiment [9], in experiment [10], in [11] and in experiment [14] was “inactive” throughout. In addition, in experiment [12], the Potency entry is “inactive”.

Regarding `CNCC[C@H](Oc1cccc2ccccc12)c1cccs1`, the Potency result in experiment [1], in experiment [13], in [5], in experiment [14], in experiment [15] and in experiment [19] was “inactive” each time. Besides, the Potency in experiment [3] is 19.4 µM (active) and 5.41 µM (active); in experiment [8] it was 15.5 µM (active); in [9], 26.6 µM (active) and 4.69 µM (active); in [16], 14.7 µM (active); in experiment [17], 6.57 µM (active).

Take `CC1=NN(c2ccccc2)C(=O)C1`: the Potency entry in experiment [1], in [2], in [3], in [4], in experiment [5] and in experiment [6] was “inactive” throughout. The Potency result in [7], in experiment [8], in experiment [9], in [10], in experiment [11] and in experiment [14] was “inactive” each time. Moreover, in [12], the Potency result was “inactive”.

For `CCOc1cc(N)c(Cl)cc1C(=O)NCC1CN(Cc2ccc(F)cc2)CCO1` (centres undefined), the Potency result in experiment [1], in experiment [2], in experiment [3], in experiment [4], in experiment [5] and in [6] was “inactive” each time. Besides, the Potency result in experiment [7], in experiment [8], in experiment [9], in experiment [10], in experiment [11] and in [14] was “inactive” in each case. In addition, in [12], the Potency result is “inactive”.

`CCc1cc(C(N)=S)ccn1`: the Potency entry in [1], in experiment [2], in [3], in [4], in experiment [5] and in experiment [6] was “inactive” throughout. The Potency entry in experiment [7], in experiment [8], in experiment [9], in experiment [10], in experiment [11] and in experiment [12] was “inactive” throughout.

In the case of `O=C(N[C@H](CO)[C@H](O)c1ccc([N+](=O)[O-])cc1)C(Cl)Cl`, the Potency result in experiment [1], in experiment [2], in [4], in experiment [5], in experiment [6] and in [7] was “inactive” each time. The Potency entry in [8], in experiment [9], in experiment [10], in experiment [11] and in [12] was “inactive” throughout.

As to `Cc1nnc(NS(=O)(=O)c2ccc(N)cc2)s1`, the Potency result in [13], in experiment [2], in experiment [6], in experiment [11] and in experiment [14] was “inactive” in each case.

Regarding `COc1cc2ncnc(Nc3cccc(Cl)c3)c2cc1OC`, the Potency was 8.57 µM (active) in experiment [3], 0.372 µM (active) in [4] and 24.3 µM (active) in experiment [8]. Moreover, in experiment [11], the Potency result is “inactive”.

In the case of `CC(C(=O)O)c1ccc2c(c1)CC(=O)c1ccccc1S2` (centres undefined), the Potency entry in experiment [1], in [2], in [5], in experiment [7], in [10] and in [11] was “inactive” in each case. Besides, the Potency result in experiment [12], in experiment [15], in experiment [17], in [18] and in experiment [19] was “inactive” throughout.

For `COC(=O)Nc1nc2ccc(C(=O)c3ccccc3)cc2[nH]1`, the Potency in experiment [1] is 0.188 µM (active); in experiment [2] it was 66.8 nM (active) and 662 nM (active); in experiment [3], 8.57 µM (active); in experiment [5], 0.469 µM (active); in [6] it was 347 nM (active) and 2.43 µM (active); in [8], 138 nM (active) and 1.53 µM (active). The Potency in experiment [9] was 1.66 µM (active); in experiment [10], 84.1 nM (active) and 935 nM (active); in experiment [16] it was 1.04 µM (active); in experiment [18], 0.928 µM (active). Moreover, the Potency entry in [7] and in experiment [14] was “inactive” in each case.

The values are drawn from PubChem BioAssay (NCATS).
